Measurements: PubChem BioAssay (NCATS)
Values joined by “and” are separate entries in the source; they are usually repeats but may differ in a detail not shown here. Equal values may be shown once. A number with no mark means an inactive call. Records with an inconclusive call do not appear. Active and inactive are the calls of the source. Unless noted, calls follow the shape of the dose curve; as a rule, active = well fitted inhibition curve with a large enough effect; inconclusive = small, poorly fitted or top-dose-only effect; inactive = flat fitted curve, though single readings scatter.

What was measured:
[1] = Drug repurposing screens with cells derived from glioblastoma tumor samples (AID 1345199); settings: GBM patient neurospheres viability, ATP luminescence, 48 h; also: nearly all actives have a fitted effect of over 40% in size; also: potency is read from the fitted curve at half-maximal effect; as to activity, negative = cell killing: % is scaled to controls: 0 for no effect and ±100 for the full control effect
In short: (§1)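 Primary testing used CD133+ neurospheres from four GBM patients, seven concentrations, 48 h exposure and ATP-based viability; confirmation added three slower-growing patient lines.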

astro = control astrocytes; assay: as above; settings: viability, ATP luminescence, 48 h; series mostly up to 45.9 µM
In short: as §1

[2] = target: Nuclear receptor subfamily 1 group I member 2 (Rattus norvegicus) (UniProt Q9R1A7); assay: qHTS assay for small molecule activators of the rat pregnane X receptor (rPXR) signaling pathway (AID 651751; call rule not given here; also: 0% is about no effect); settings: rPXR reporter cells, luciferase (One-Glo), 24 h
[3] = at 45.9 µM (top of the series), tumour line B
[4] = at 45.9 µM (top of the series), tumour line D
[5] = at 46.1 µM (top of the series), tumour line C

Sequence of Nuclear receptor subfamily 1 group I member 2 (Rattus norvegicus) (Q9R1A7 whole entry, looked up): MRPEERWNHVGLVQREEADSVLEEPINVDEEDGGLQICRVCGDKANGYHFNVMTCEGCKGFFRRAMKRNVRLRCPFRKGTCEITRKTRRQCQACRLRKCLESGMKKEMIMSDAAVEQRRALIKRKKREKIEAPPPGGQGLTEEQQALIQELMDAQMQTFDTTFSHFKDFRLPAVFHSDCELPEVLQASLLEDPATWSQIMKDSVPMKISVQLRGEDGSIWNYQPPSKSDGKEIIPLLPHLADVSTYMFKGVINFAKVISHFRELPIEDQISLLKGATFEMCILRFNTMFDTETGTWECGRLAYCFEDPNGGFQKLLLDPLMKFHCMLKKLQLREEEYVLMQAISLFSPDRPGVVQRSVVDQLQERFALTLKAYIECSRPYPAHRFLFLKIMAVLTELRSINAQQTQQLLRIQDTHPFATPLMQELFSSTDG

CN(C)CCCCCCN(C)C (tested in a mixture with another compound)
activity, negative = cell killing [1, 3]: -12.5%
activity, negative = cell killing [1, 4]: -12.1%
activity, negative = cell killing [1, 5]: -16.2%
Potency (astro): inactive

CCCC(C)C1(CC)C(=O)NC(=O)NC1=O (centres undefined)
activity, negative = cell killing [1, 3]: -11.9%
activity, negative = cell killing [1, 4]: 0.152%
activity, negative = cell killing [1, 5]: -8.48%
Potency (astro): inactive

CCC1(c2ccccc2)C(=O)NC(=O)N(C(=O)c2ccccc2)C1=O (centres undefined)
activity, negative = cell killing [1, 3]: -17.6%
activity, negative = cell killing [1, 4]: -13.8%
activity, negative = cell killing [1, 5]: -23.5%
Potency (astro): inactive

CCC(=O)O[C@@](Cc1ccccc1)(c1ccccc1)[C@@H](C)CN(C)C
activity, negative = cell killing ([1]; at 20 µM (top of the series), tumour line C): 2.51%
activity, negative = cell killing ([1]; at 21.2 µM (top of the series), tumour line B): -6.39%
activity, negative = cell killing ([1]; at 21.2 µM (top of the series), tumour line D): -21.4%
Potency (astro): inactive

O=P(O)(O)C(Cl)(Cl)P(=O)(O)O
activity, negative = cell killing [1, 3]: 1.35%
activity, negative = cell killing [1, 4]: -11.3%
activity, negative = cell killing [1, 5]: -5.59%
Potency (astro): inactive

C=CCN1CC[C@]23c4c5ccc(O)c4O[C@H]2[C@@H](O)C=C[C@H]3[C@H]1C5
activity, negative = cell killing [1, 3]: -22.5%
activity, negative = cell killing [1, 4]: 3.8%
activity, negative = cell killing [1, 5]: -4.91%
Potency (astro): inactive

C[C@@H]1[C@@H]2Cc3ccc(O)cc3[C@@]1(C)CCN2CC1CC1
activity, negative = cell killing [1, 3]: -1.24%
activity, negative = cell killing [1, 4]: -18.9%
activity, negative = cell killing [1, 5]: 6.7%
Potency (astro): inactive

CCC(=O)O[C@]1(c2ccccc2)CCN(C)C[C@H]1C
activity, negative = cell killing [1, 3]: -13.3%
activity, negative = cell killing [1, 4]: -17.1%
activity, negative = cell killing [1, 5]: -18.2%
Potency (astro): inactive

COc1ccc(OC)c([C@@H](O)[C@H](C)N)c1
activity, negative = cell killing [1, 3]: -15.8%
activity, negative = cell killing [1, 4]: -1.31%
activity, negative = cell killing [1, 5]: -18.1%
Potency (astro): inactive

Cc1cccc(C(C)c2cnc[nH]2)c1C (centres undefined)
activity, negative = cell killing [1, 3]: -17.4%
activity, negative = cell killing [1, 4]: 6.82%
activity, negative = cell killing [1, 5]: -27%
Potency (astro): inactive

C[C@]12CCC(=O)C[C@@H]1CC[C@@H]1[C@@H]2CC[C@]2(C)[C@@H](O)CC[C@@H]12
activity, negative = cell killing [1, 3]: -19.9%
activity, negative = cell killing [1, 4]: -25.4%
activity, negative = cell killing [1, 5]: -25.5%
Potency ([1]; tumour line A): 12.6 µM (active)
max response [2]: 6.67% and 13%

Cc1ccccc1-n1c(CF)nc2ccc(N)cc2c1=O
activity, negative = cell killing [1, 3]: -13.6%
activity, negative = cell killing [1, 4]: 0.0058%
activity, negative = cell killing [1, 5]: -23.5%
Potency (astro): inactive

C[C@]12CC[C@H]3[C@@H](CCC4=C(O)C(=O)CC[C@@H]43)[C@@H]1CC[C@@H]2OC(=O)CCC1CCCC1
activity, negative = cell killing [1, 3]: -11.4%
activity, negative = cell killing [1, 4]: -14.1%
activity, negative = cell killing [1, 5]: -19.8%
Potency (astro): inactive

CNC1(c2ccccc2Cl)CCCCC1=O (centres undefined)
activity, negative = cell killing [1, 3]: -12.1% and -12.4%
activity, negative = cell killing [1, 4]: -13.4% and -12.7%
activity, negative = cell killing [1, 5]: -5.45%
Potency (astro): inactive

NCC(O)c1cccc(O)c1 (centres undefined)
activity, negative = cell killing [1, 3]: -9.47%
activity, negative = cell killing [1, 4]: -16.5%
activity, negative = cell killing [1, 5]: -10.7%
Potency (astro): inactive

CCOP(=O)(OCC)O/C(=C/Cl)c1ccc(Cl)cc1Cl
activity, negative = cell killing [1, 3]: -17.8%
activity, negative = cell killing [1, 4]: -23.4%
Potency ([1]; tumour line A): 12.6 µM (active)
Potency (astro): inactive

C=CCC1(C(C)CCC)C(=O)N=C(S)NC1=O (centres undefined)
activity, negative = cell killing [1, 3]: -7.88%
activity, negative = cell killing [1, 4]: -15.2%
activity, negative = cell killing [1, 5]: -10.6%
Potency (astro): inactive

CN[C@H]1C[C@@H](N)[C@H](O)[C@@H](O[C@@H]2O[C@H](CO)[C@H](O)[C@@H]3OC4(O[C@H]23)O[C@H](C(N)CO)[C@H](O)[C@H](O)[C@H]4O)[C@@H]1O (some centres undefined)
activity, negative = cell killing [1, 4]: -24.2%
activity, negative = cell killing ([1]; at 46 µM (top of the series), tumour line A): -23.6%
activity, negative = cell killing [1, 5]: 9% and -3.99%
Potency (astro): inactive

C[C@]12CC[C@H]3[C@@H](CC[C@@]45O[C@@H]4C(O)=C(C#N)C[C@]35C)[C@@H]1CC[C@@H]2O
activity, negative = cell killing [1, 3]: 0.146%
activity, negative = cell killing [1, 4]: -21.9%
activity, negative = cell killing [1, 5]: -5.72%
Potency (astro): inactive

Clc1ccc(C2(Cn3cncn3)OCCO2)c(Cl)c1
activity, negative = cell killing [1, 3]: -15.5%
activity, negative = cell killing [1, 4]: 0.916%
activity, negative = cell killing [1, 5]: -23.5%
Potency (astro): inactive

COC(=O)[C@@H]1[C@H]2CC[C@@H](C[C@H]1OC(=O)c1ccccc1)N2C
activity, negative = cell killing [1, 3]: -0.119%
activity, negative = cell killing [1, 4]: 4.05%
activity, negative = cell killing [1, 5]: -3.81%
Potency (astro): inactive

CCCCNCC(O)c1ccc(O)cc1 (centres undefined)
activity, negative = cell killing [1, 3]: -14.1%
activity, negative = cell killing [1, 4]: -0.799%
activity, negative = cell killing [1, 5]: 1.33%
Potency (astro): inactive
